Assays:
Assay in all cases: PBM binding z-score (relative to random genomic background probes); higher = stronger binding; sequences stand for … in GC…GCGATTGACAGCGTAGAATGAAGG
[1] = test system: PPARg:RXRa DBDmut IVT, anti-RXR (DBD mutation: RXRa K156A/R161A, NR concentration 270 nM, RXRa partner concentration 90 nM)
How it was run: (§1)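 Scanned fluorescence from custom Agilent 4×180K protein-binding microarrays was regression-normalized. Binding z-scores use random background probes as reference. Ligand-free nuclear receptor dimers were incubated on the arrays for 1 h and detected with antibodies against each partner (one per run).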

[2] = test system: PPARg:RXRa IVT, anti-PPARg (NR concentration 270 nM, RXRa partner concentration 90 nM)
How it was run: as §1

[3] = test system: PPARg DBDmut:RXRa IVT, anti-PPARg (DBD mutation: PPARg1 K132A/R137A, NR concentration 270 nM, RXRa partner concentration 90 nM)
How it was run: as §1

[4] = test system: PPARg DBDmut IVT, anti-PPARg (DBD mutation: PPARg1 K132A/R137A, NR concentration 270 nM)
How it was run: as §1

[5] = test system: PPARg homodimer (NR concentration 180 nM)
How it was run: as §1

[6] = test system: PXR:RXRa (NR concentration 270 nM, RXRa partner concentration 90 nM)
How it was run: as §1

[7] = test system: PXR homodimer (NR concentration 270 nM)
How it was run: as §1

[8] = test system: RARa:RXR (NR concentration 270 nM, RXRa partner concentration 90 nM)
How it was run: as §1

[9] = test system: RARa homodimer (NR concentration 270 nM)
How it was run: as §1

[10] = test system: RARb:RXRa (NR concentration 270 nM, RXRa partner concentration 90 nM)
How it was run: as §1

[11] = test system: RARb homodimer (NR concentration 270 nM)
How it was run: as §1

[12] = test system: RARg:RXRa (NR concentration 270 nM, RXRa partner concentration 90 nM)
How it was run: as §1

[13] = test system: RARg homodimer (NR concentration 270 nM)
How it was run: as §1

[14] = test system: RXRa DBDmut IVT, anti-RXR (DBD mutation: RXRa K156A/R161A, NR concentration 90 nM)
How it was run: as §1

[15] = test system: RXRa homodimer (NR concentration 180 nM)
How it was run: as §1

[16] = test system: THRa:RXRa (NR concentration 90 nM, RXRa partner concentration 90 nM)
How it was run: as §1

[17] = test system: THRa homodimer (NR concentration 90 nM)
How it was run: as §1

[18] = test system: VDR homodimer (NR concentration 270 nM)
How it was run: as §1

| Sequence | PBM binding z-score [1] | PBM binding z-score [2] | PBM binding z-score [3] | PBM binding z-score [4] | PBM binding z-score [5] | PBM binding z-score [6] | PBM binding z-score [7] | PBM binding z-score [8] | PBM binding z-score [9] | PBM binding z-score [10] | PBM binding z-score [11] | PBM binding z-score [12] | PBM binding z-score [13] | PBM binding z-score [14] | PBM binding z-score [15] | PBM binding z-score [16] | PBM binding z-score [17] | PBM binding z-score [18] |
| --- | --- | --- | --- | --- | --- | --- | --- | --- | --- | --- | --- | --- | --- | --- | --- | --- | --- | --- |
| ACTACCAGGCCAAGTTTGGGTCACTCAAACAAAG | 1.12 | 2.04 | 0.0556 | -0.292 | 0.797 | 0.921 | 0.121 | 1.45 | 0.491 | 2 | 2.49 | 2.52 | 1.72 | 0.137 | 0.944 | 2.86 | 1.72 | 0.598 |
| CCTAGCAGGCCAAGGTCACTCAAGCATTTCGCTT | 2.14 | 1.93 | -1.42 | -0.849 | 1.92 | 3.35 | 0.64 | 3.65 | 0.757 | 3.55 | 3.82 | 3.82 | 3.92 | 1.05 | 3.51 | 3.66 | 2.88 | 2.2 |
| CCTATTAGTTGACCATAAGGGCAACCGCAGCTCG | 0.361 | 0.808 | 0.402 | 0.299 | 0.816 | 0.705 | 1.05 | 0.896 | 1.78 | 1.54 | 2.18 | 1.05 | 1.07 | 0.58 | 0.711 | 1.83 | 1.49 | 0.923 |
| ATCTCTAGGTAAGACTCAGTTCAGTGTAGAACGC | 2.3 | 1.23 | 0.993 | 0.824 | 1.01 | 1.15 | 1.68 | 0.389 | 1.23 | 0.291 | 0.758 | 0.266 | 0.408 | 0.967 | 0.133 | 0.88 | 0.909 | 1.39 |
| CGTCAAAGTGCAAGGTAACGTAACAGAAAGCAGC | 0.0283 | 0.682 | -0.0131 | -0.0811 | 0.153 | 0.149 | -0.225 | 0.344 | -0.0833 | 2.05 | 0.846 | 0.771 | 1.24 | 1.21 | 0.508 | 1.08 | 0.0291 | 0.017 |
| CCTAGCAGGTCAGGGTCACTCAAGCATTTCGCTT | 3.35 | 4 | -0.304 | -1.12 | 2.56 | 3.91 | 0.115 | 4.5 | 0.487 | 4.2 | 4.32 | 5.02 | 5.1 | 1.94 | 5.24 | 3.71 | 1.83 | 2.32 |
| TCTTGTAGATCAGGAGGTTAAGAAAGCTGGCCAA | 1.51 | 0.654 | 0.143 | -0.244 | 0.0785 | 0.352 | -0.154 | 0.854 | -0.318 | 0.586 | 0.528 | 0.46 | 0.00207 | 0.445 | 1.29 | 0.711 | -0.548 | -0.308 |
| ATCGACAGGTCGAAGGTGAGTATACCCACCCGAA | -0.979 | 1.09 | 0.369 | -0.333 | 0.63 | 0.914 | -0.44 | 1.5 | -0.439 | 1.64 | 0.661 | 1.8 | 1.51 | -0.283 | 2.37 | 0.716 | -0.432 | -0.198 |
| TCTTGTAGATCAGCACGTTAAGAAAGCTGGCCAA | 1.32 | -0.181 | -0.456 | -0.271 | -0.311 | 0.0608 | 0.0555 | 0.441 | 0.0158 | -0.204 | -0.823 | -0.246 | -0.479 | 0.626 | -0.185 | -0.261 | -0.422 | -0.0275 |
| GCGACGGGGGCAAAGCAGGTTACCATAAGGTTGG | 2.39 | 4.59 | 4.08 | 8.05 | 1.37 | 3.8 | 1.1 | 2.78 | 0.26 | 2.88 | 2.24 | 3.47 | 3.11 | 2.62 | 2.73 | 4.56 | 1.23 | 2.8 |
| CCTTACGGGACACTGACAGGTTATAGCATTTGGA | 0.975 | 0.149 | 0.162 | -0.682 | -0.0979 | -0.2 | 0.162 | -0.0303 | 0.647 | 0.42 | 0.492 | 0.652 | 0.903 | 0.645 | 0.341 | 0.178 | 0.0512 | -0.0453 |
| CGTCCAAGGTCAGAGAGGTCAGTCAATGCCGAGT | 2.82 | 3.35 | -0.282 | -0.369 | 4.06 | 6.13 | 12.6 | 5.82 | 1.78 | 5.12 | 5.37 | 6.53 | 7.2 | 3.32 | 5.76 | 4.46 | 2.83 | 5.88 |
| CCTACTGCGCCAAAAAGGTCATTGATGCCGATAA | 0.459 | 1.48 | 0.19 | 0.294 | 4.51 | 4.87 | 3.21 | 5.58 | 3.23 | 4.05 | 4.48 | 4.82 | 4.32 | 1.65 | 5.56 | 3.04 | 1.34 | 3.24 |
| CGTACTAGGTCAGAACAGGACAGTGAAGGATGAT | 6.87 | 6.46 | 1.58 | 0.904 | 1.06 | 1.05 | 0.324 | 1.26 | 0.637 | 3.05 | 2.2 | 2.5 | 3.38 | 0.907 | 0.946 | 3.33 | 0.353 | 0.141 |
